From PubChem
D1 antag = antagonists of human D1 dopamine receptor; P21728; HEK293 TREx D1 cells, calcium flux, dopamine EC80; hits give low values; activity change, negative = inhibition, % at 10 µM; 360,000 compounds, 3.2% hits; AID 504652; in the data active = activity change below about -30%; also: % is scaled to controls: 0 for no effect and ±100 for the full control effect
Target sequence (P21728 whole entry, looked up): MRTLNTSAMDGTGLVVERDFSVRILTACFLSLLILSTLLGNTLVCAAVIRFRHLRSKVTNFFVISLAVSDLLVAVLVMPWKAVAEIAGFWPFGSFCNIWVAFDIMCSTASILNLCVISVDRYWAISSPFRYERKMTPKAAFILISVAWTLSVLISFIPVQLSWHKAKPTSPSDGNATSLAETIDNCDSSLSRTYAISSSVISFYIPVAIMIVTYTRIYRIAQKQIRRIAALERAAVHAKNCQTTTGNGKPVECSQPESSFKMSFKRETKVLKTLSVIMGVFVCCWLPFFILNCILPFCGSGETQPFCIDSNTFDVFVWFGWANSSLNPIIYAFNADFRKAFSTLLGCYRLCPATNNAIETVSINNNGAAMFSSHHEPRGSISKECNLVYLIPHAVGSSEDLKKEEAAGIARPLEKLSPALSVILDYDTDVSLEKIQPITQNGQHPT
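Compound effects on dopamine-evoked calcium signalling were measured in tetracycline-induced HEK293 Trex D1 cells. Dopamine at EC80 followed a 180 s compound pre-read, and fluorescence was tracked kinetically for 180 s more.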
TRHR ag = activates the human TRH receptor. P34981. TRHR cells, calcium flux fluo-8, FDSS agonist mode. activation, % at 2 µM. 360,000 compounds, 0.18% hits; also: 0% is about no effect
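Fluo-8-loaded TRHR cells; 10 s baseline, compound added, kinetic Ca2+ fluorescence read 1/s, agonist mode.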
D1 agonist = activates the human D1 dopamine receptor; activation, % at 2 µM; 360,000 compounds, 1% hits; HEK293 T-REx D1 cells, calcium flux, agonist mode; AID 504660; also: 0% is about no effect
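Tetracycline-induced HEK293 TREx D1 cells, force-coupled to calcium signalling, were dye-loaded with a no-wash calcium kit. Compound was pin-added after a 10 s baseline. Fluorescence was read kinetically at 1 cycle/s for 180 s, with calcium rises flagged as agonism.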
D1 potentiator = enhances dopamine response at the human D1 receptor; HEK293 TREx D1 cells, calcium flux, dopamine EC20 potentiation; potentiation, % at 10 µM; 360,000 compounds, 0.036% hits; in the data active = potentiation above about 30%; also: 0% is about no effect
TRHR enhancer = TRH receptor (human) allosteric enhancement; enhancement, % at 2 µM; 360,000 compounds, 0.66% hits; P34981; TRHR cells, fluo-8 calcium fluorescence, EC20 TRH enhancement; in the data active = enhancement above about 30%; also: 0% is about no effect
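Enhancer read-out: after compound pinning and an initial kinetic agonist-mode read, an EC20 of TRH (10 nM final) was injected and fluo-8 calcium signal (Ex 480/Em 530) followed at 1 s/cycle for 100 cycles in TRHR-expressing cells.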
* hit, by the source's call. This is a sample that favours compounds with a hit; in the whole collection about 4.6% have one here. Rule as the data show it, unless noted: active = activation above about 30%; inactive = the rest.

SMILES	D1 antag	TRHR ag	D1 agonist	D1 potentiator	TRHR enhancer
CCCc1cc(C(=O)Nc2cc(Cl)ccc2O)no1	-4	1	1	-7	1
COc1ccc(CN2CCC(CO)(CCOc3ccccc3)CC2)cc1C	17	4	48*	-2	4
Cc1ccc(OCC(=O)NNC(=S)NC(=O)c2ccc(Br)o2)c(C)c1	-13	-2	41*	2	3
O=C(COC(=O)c1ccccc1SCC(=O)N1CCCC1)Nc1ccccc1	-25	-1	9	-2	2
CC(C)c1nn2c(=O)cc(COC(=O)c3cccc(NC(=O)CCc4ccccc4)c3)nc2s1	-12	0	5	-1	-1
CN1CCc2c(sc3c2C(=O)NC(c2ccc(C(C)(C)C)cc2)N3)C1 (stereo not given)	2	9	37*	3	0
O=c1[nH]c(SCc2ccccc2)nc2c1CCCC2	-41*	0	8	-3	-4
Cc1ccc2c(=O)cc(C(=O)Nc3cccc(C(F)(F)F)c3)oc2c1C	-3	1	1	2	1
Cc1ccc(N2C(=O)C3C4C=CC(CNC(=S)Nc5ccc(F)cc5)(O4)C3C2=O)cc1 (stereo not given)	-7	-1	7	-5	6
CCN(CC)c1ccc(C(=O)OCc2cc(=O)oc3cc(O)ccc23)cc1	-33*	0	2	-11	-6
CCOC(=O)Cn1c(=O)n(C2CCCCC2)c2nc(-c3cccc(C)c3)nc(C(N)=O)c21	-86*	0	2	-1	20
C/C(=N/n1cnnc1)c1cccnc1	-5	0	2	-1	2
Cc1cnc(NC(=O)CSc2ncc(-c3ccccc3)n2Cc2ccco2)s1	-32*	5	79*	-9	1
CCc1ccc(NC(=O)CCc2ccc(C)o2)cc1	-9	-4	2	7	3
COc1ccc(-c2cccc(NS(=O)(=O)c3ccc(C)s3)c2)nn1	-8	-1	4	-3	1
COC(=O)c1cc(NS(=O)(=O)c2cc(Br)cc3c2N(C(C)=O)CC3)cc(C(=O)OC)c1	-4	0	0	-7	-1
COC(=O)c1ccc(NC(=O)Nc2nnc(N(C)C3CCCCC3)s2)cc1	-55*	0	-1	3	-1
Cc1ccc(-n2c(=O)c3c4c(sc3n(Cc3ccccc3C)c2=O)CCC4)cc1C	-72*	0	1	1	3
Cn1ccc2cc(S(=O)(=O)N3CCCN(C(=O)Nc4ccccc4Br)CC3)ccc21	8	0	6	0	5
OCCN1CN=C(Nc2nc3ccccc3o2)NC1	-42*	0	0	1	-7
CC1CCc2c(sc(NC(=O)c3cc(-c4cccc(Cl)c4)on3)c2C(N)=O)C1 (stereo not given)	18	0	-1	3	9
CCOC(=O)/C(=C\c1ccc([N+](=O)[O-])o1)NC(=O)c1ccccc1	-36*	2	27	-3	-7
COc1ccc(-c2cc3nc(C)cc(N)n3n2)cc1	-5	0	1	-3	30*
COc1ccccc1-c1cc(C(=O)NC2CCCC2)no1	-32*	0	3	-8	12
CCN1CCN(C(=O)c2cnn(-c3cccc(Cl)c3)c2C2CCN(C(=O)OC(C)(C)C)CC2)CC1	3	2	3	-4	37*
SMILES	D1 antag	TRHR ag	D1 agonist	D1 potentiator	TRHR enhancer
CC(=O)c1c(C)oc2ccc(N(C(=O)Oc3ccccc3)S(=O)(=O)c3ccc(C(C)(C)C)cc3)cc12	3	-1	8	1	3
C/C=C/c1ccc(OCCN2CCc3ccccc3C2)c(OC)c1	-24	-1	-1	-14	-2
CCOC(=O)c1sc(NC(=O)c2cccc(S(=O)(=O)N3CCc4ccccc43)c2)c(C#N)c1C	-32*	2	20	-11	-2
Cc1onc(-c2c(Cl)cccc2Cl)c1C(=O)N1CCOCC1	1	1	4	0	6
CCC(=O)N1CCc2cc(Br)cc(S(=O)(=O)N3CCCC(C(=O)Nc4ccc(C(C)C)cc4)C3)c21 (stereo not given)	-7	2	3	-2	-8
CC(=O)Nc1ccc(N(C(=O)Cn2nnc3ccccc32)C(C(=O)NCc2ccccc2)c2ccc(C)cc2)cc1 (stereo not given)	-1	1	-1	0	-10
